# Columns and labels:
# Settings in all cases: concentration: 1 μM, replicates: in singlicate; n = 1
# [1] = system: PRKCE
# [2] = system: PRKCH
# [3] = system: PRKCI
# [4] = system: PRKCQ
# [5] = system: PRKD1
# [6] = system: PRKD2
# [7] = system: PRKD3
# [8] = system: PRKG1
# [9] = system: PRKG2
# [10] = system: T1, PRKR
# T1 construct: gene EIF2AK2
# 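Note: KINOMEscan kinase panel screen.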
Structure (SMILES),%Inh [1],%Inh [2],%Inh [3],%Inh [4],%Inh [5],%Inh [6],%Inh [7],%Inh [8],%Inh [9],%Inh [10]
Cc1cc(Nc2nc(-c3cccc(C)n3)nc3ccccc23)ccn1 [GW872411],0%,0%,0%,0%,99.4%,99.9%,76%,14%,0%,0%
CCc1ccc(-c2ccc3c(c2)-c2nn(C)cc2S(=O)(=O)N3C)cc1,0%,0%,18%,10%,0%,13%,0%,0%,0%,0%
CCS(=O)c1ccc(-c2coc3ccc(-c4nnc(C)o4)cc23)cc1 (stereo not drawn),0%,0%,0%,14%,0%,0%,0%,21%,9%,0%
COc1cccc(C2=C(N(C)c3ccccc3)C(=O)NC2=O)c1 [SB-334865],25%,5%,7%,0%,6%,0%,10%,0%,0%,0%
Nc1nc(-c2ccccc2F)c(-c2ccnc3ccccc23)s1 [GW560459],17%,11%,13%,0%,0%,0%,27%,1%,0%,0%
CCC(=O)c1c(-c2ccccc2)c2cc(Cl)ccc2c(=O)n1Cc1cc(C(=O)NC2CC2)n(C)n1,20%,0%,0%,41%,0%,3%,0%,0%,0%,0%
CCn1c(-c2ccoc2)nc2cnccc21 [SB-733887],7%,0%,9%,0%,2%,0%,27%,0%,0%,0%
COc1cc2nccc(Nc3cccc(Oc4ccccc4)c3)c2cc1OC.Cl [GW284543],0%,0%,18%,1%,0%,0%,31%,3%,0%,0%
COc1cc2ncn(-c3cc(OCc4ccncc4Br)c(C(N)=O)s3)c2cc1OC [GW854278],7%,0%,13%,22%,0%,11%,0%,0%,0%,0%
Cc1nn2c(=O)cc(N3CCOCC3)nc2n1Cc1cccc(Cl)c1Cl [GSK2342769],0%,21%,5%,19%,20%,0%,16%,0%,0%,0%
COC(=O)c1c(-c2ccccc2)c2cc(C)ccc2c(=O)n1Cc1ccccc1,0%,0%,0%,36%,0%,8%,0%,0%,0%,0%
COc1ccc(Nc2nccc(N3CCC(NS(=O)(=O)c4ccc(NC(C)=O)cc4)C3)n2)cc1 (stereo not drawn) [GSK1379729],22%,22%,22%,10%,25%,0%,41%,12%,0%,0%
CCC(=O)c1c(-c2ccccc2)c2cc(Cl)ccc2c(=O)n1Cc1ccc(C(=O)O)cc1,0%,0%,0%,9%,0%,6%,0%,0%,0%,0%
COc1cc2ncn(-c3cc(OCc4ccncc4)c(C(N)=O)s3)c2cc1OC [GSK336313],1%,0%,0%,0%,47%,3%,15%,0%,0%,0%
C[C@@H]1CC[C@H](C(=O)NC2CCCCC2)CN1c1cc(-c2ccc3c(N)n[nH]c3c2)nc(N)n1 [GSK2291363],14%,34%,37%,34%,0%,12%,26%,17%,0%,14%
Nc1ncnc2c1ncn2-c1cccc(F)c1 [SKF-97560],3%,0%,22%,20%,0%,10%,9%,0%,10%,0%
Cc1cccc(-c2cc(-c3c[nH]nc3-c3ccccn3)ccn2)c1 [GW679395],13%,0%,4%,35%,57%,48%,22%,0%,0%,0%
O=C(NCc1cccs1)c1cc(C(=O)c2c(Cl)cccc2Cl)c[nH]1 [GW823670],9%,0%,0%,0%,35%,3%,13%,0%,0%,0%
